A selection: hits, their analogues and other compounds. The true share with any hit is near 11%.
Sm TGR inh = blocks Schistosoma mansoni thioredoxin glutathione reductase; purified TGR, DTNB reduction, TNB absorbance 405 nm; Potency, µM (top dose mostly 114 µM), actives largely listed as inhibitors; 360,000 compounds, 3% hits; AID 485364; note: nearly all actives have a fitted effect of over 60% in size
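TGR 20 nM + NADPH 100 uM (dispensed conc.), cpd preinc 15 min RT; start with NADPH (500 uM addition) then DTNB (15 mM addition). Kinetic TNB absorbance, 405 nm filter. Four-parameter Hill fit across titration.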
Pf growth 96h = P. falciparum growth inhibition at 96 hours; P. falciparum luciferase reporter growth, 96 h; Potency, µM (series often up to 28.7 µM), most hits filed as inhibitors; AID 504834; 320,000 compounds, 6.9% hits
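96 h incubation, 37 C, 5% CO2, of luciferase-reporter P. falciparum-infected RBCs (2% hematocrit, 0.05% parasitemia final) with test compounds; endpoint luminescence.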
Pf growth 48h = inhibits P. falciparum growth in the first generation, 48 h | P. falciparum luciferase growth in erythrocytes, 48 h | Potency, µM (titrated, usually from 28.7 µM), usual class: inhibitors | 310,000 compounds, 5.9% hits | AID 504832
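Read-out is firefly luciferase luminescence from an integrated reporter in P. falciparum, so falling signal marks reduced parasite growth. Infected erythrocytes were at 2% hematocrit and 0.1% parasitemia (final) in Albumax-supplemented RPMI 1640.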
NS1 inh = inhibitors of influenza NS1 protein function; Potency, µM (highest dose often 46.1 µM); 270,000 compounds, 0.4% hits; AID 2326; calls by dose curve; note: actives are rising curves; nearly all actives have a fitted effect of over 50% in size
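In this qHTS, NS1 from influenza A is expressed in budding yeast, where it slows growth. Cells are switched from glucose to 2% galactose medium (pH 6.0, -URA), treated with compound, and growth recovery is read at OD600.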
AMA1 RON2 block = inhibitors of Plasmodium falciparum AMA1-RON2 interaction; 360,000 compounds, 0.2% hits; AlphaScreen AMA1-biotinylated RON2 peptide binding; Potency, µM (doses to about 58.2 µM), most hits filed as inhibitors; AID 720542; note: nearly all actives have a fitted effect of over 45% in size
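AMA1 (3D7) with his tag at 25 nM final met compounds first, then biotinylated RON2 peptide at 25 nM; detection used donor plus acceptor beads, 10 µg/mL apiece, read by AlphaScreen after 30 min at room temperature.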
Large screens that a line does not name were inactive. Unless noted, calls come from the whole dose curve; as a rule, active = well fitted curve in the direction sought with a large enough effect; inconclusive = small, poorly fitted or top-dose-only effect, or another doubt; inactive = no such curve, though single readings can be large; an effect the other way counts as inactive or inconclusive.

Cc1ccc(C)c(CSc2nnc3[nH]c(=O)cc(C)n23)c1	none (no result: Pf growth 96h, Pf growth 48h, NS1 inh, AMA1 RON2 block)
CCOc1ccc(N2C(=O)C3ON(c4ccccc4)C(c4cccs4)C3C2=O)cc1 (centres undefined)	Pf growth 48h 12µM
COc1ccc(/C=C/c2c(-c3ccc(OC)cc3)oc3ccc(-c4ccc(OC)cc4)cc23)cc1	Pf growth 96h inconclusive
O=C1CSC(=Nc2cccc([N+](=O)[O-])c2)N1	Pf growth 96h 1.65µM
Cc1cn(C)c(CC(=O)Nc2cccc(C#N)c2)c1C(=O)O	none (no result: Pf growth 96h, Pf growth 48h, NS1 inh, AMA1 RON2 block)
O=C(Cc1ccc(S(=O)(=O)N2CCOCC2)s1)Nc1ccccc1Br	Pf growth 96h 3.7µM, Pf growth 48h 2.3µM
COc1cc(C2C(C#N)=C(N)Oc3c2ccc2ccccc32)ccc1OCC(=O)Nc1ccccc1C (centres undefined)	Pf growth 96h inconclusive, Pf growth 48h 10µM
O=C(Nc1ccccc1)Nc1nnc(-c2ccccc2)o1	Pf growth 96h inconclusive
CC(C)N(Cc1nc(-c2ccccc2)no1)C(=O)C(Cl)(Cl)Cl	Pf growth 48h 1.85µM
CCN1CC=C2C(C#N)=C(N)C(C#N)(C#N)C(CCc3ccccc3)C2C1 (centres undefined)	Sm TGR inh 28µM, Pf growth 96h 10µM, Pf growth 48h 10µM
O=C(Nc1ncn[nH]1)c1ccc(Cl)c(Cl)c1	none (no result: NS1 inh)
CCc1ccc(C(CNC(=O)c2ccc3c(=O)n(-c4ccccc4F)c(=S)[nH]c3c2)N(C)C)cc1 (centres undefined)	Pf growth 96h inconclusive, Pf growth 48h 13µM (no result: NS1 inh)
CCC1=C(OC(=O)N(CC)CC)N2C(=O)OC(=NCCOC)[C@]2(Cc2ccccc2)[C@H]2C1=CC[C@H]1C(=O)NC(=O)[C@H]12	Pf growth 96h inconclusive, Pf growth 48h 9.3µM
FC(F)(F)c1ccc(Oc2ccc3ccccc3c2Br)nc1	Pf growth 96h 2.94µM, Pf growth 48h inconclusive
Cc1ccc(C)c(S(=O)(=O)N2CCN(C(C)C(=O)Nc3ccccc3-c3ccccc3)CC2)c1 (centres undefined)	Pf growth 96h 4.1µM, Pf growth 48h 9.3µM
O=C(N/N=C/c1ccc(N2CCOCC2)s1)c1ccc(O)cc1	none (no result: Sm TGR inh, Pf growth 96h, Pf growth 48h, NS1 inh)
Cn1c(=O)c2nc(SCCO)n(C)c2n(C)c1=O	none (no result: Sm TGR inh, Pf growth 96h, Pf growth 48h, NS1 inh)
O=C1C2CC=C(Cl)CC2C(=O)N1CC1OCCc2ccccc21 (centres undefined)	Sm TGR inh 79µM (no result: Pf growth 96h)
O=[N+]([O-])c1ccccc1Nc1nc(-c2cccnc2)cs1	Pf growth 96h inconclusive, Pf growth 48h inconclusive, AMA1 RON2 block inconclusive
N#Cc1ccc(NC(=O)COC(=O)c2cccc(S(=O)(=O)N3CCCC3)c2)cc1	none (no result: Sm TGR inh, Pf growth 96h, Pf growth 48h, NS1 inh)
Cc1ccc(N(C(=O)Cc2cccs2)C(C(=O)NC2CCCC2)c2ccncc2)cc1 (centres undefined)	Pf growth 96h 0.928µM, Pf growth 48h inconclusive
CCNC(=O)NC(=O)C(C)SCc1ccccc1C (centres undefined)	Pf growth 96h 6.6µM
O=C(c1ccc2c3c(cccc13)CC2)C1CCCN(Cc2ccc(OCCO)cc2)C1 (centres undefined)	Pf growth 48h 6.6µM
CN(C)S(=O)(=O)c1ccc(NC(=O)c2cc3ccccc3o2)cc1	Pf growth 96h 13µM
CC(=O)N1CCc2cc(S(=O)(=O)NC(Cc3ccccc3)C(=O)O)ccc21 (centres undefined)	Pf growth 96h 17µM
CCn1cnc2cc(NCc3ccccc3Cl)ccc21	Pf growth 96h 1.5µM
CCN1CCCC(OC(=O)c2cc(-c3ccccc3Cl)nc3ccccc23)C1 (centres undefined)	Pf growth 96h inconclusive, Pf growth 48h inconclusive (no result: NS1 inh)
O=S(=O)(NCC(c1ccco1)N1CCN(c2ccccc2)CC1)c1ccc(F)cc1 (centres undefined)	none
COc1ccc(-c2cc(C(=O)N3CCN(c4ccccc4)CC3)c3ccccc3n2)cc1	AMA1 RON2 block inconclusive
Cc1ccc(C(C(=O)NC2CCCC2)N(C(=O)Cc2cccs2)c2ccc3c(c2)OCCO3)cc1 (centres undefined)	Pf growth 96h inconclusive, Pf growth 48h 3.29µM
Cc1ccccc1NC(=S)N(CCCN1CCCCC1)Cc1ccco1	none
Cc1ccc(NC(=O)c2cc(N3C(=O)C=CC3=O)ccc2Cl)cc1C	Sm TGR inh 0.79µM
CCOC(=O)/C(=C/C=C1\Sc2cc(OCC)c(OCC)cc2N1CC)C(C)=O	Pf growth 48h 7.4µM (no result: NS1 inh)
COc1ccc(CC(=O)NC2CCS(=O)(=O)C2)cc1 (centres undefined)	none (no result: NS1 inh)
O=C(c1ccccc1Cc1ccccc1)N1CCN(S(=O)(=O)c2ccccc2F)CC1	Pf growth 96h 13µM, Pf growth 48h 12µM (no result: NS1 inh)
O=C(NCc1ccccc1)C(=O)NCC(c1ccco1)N1CCOCC1 (centres undefined)	none
CC1CC(CC(=O)Nc2nc(-c3ccccc3)cs2)C(=O)O1 (centres undefined)	none (no result: NS1 inh)
COc1ccc2nc(C)cc(Nc3ccc(N4CCN(C)CC4)cc3)c2c1	Pf growth 96h inconclusive

From PubChem BioAssay
